Our source for the outcome and AC50 values is PubChem BioAssay (EPA / NIEHS).

Each structure is given as a SMILES string. Calls of active or inactive are those of the source. The calls were made as follows: active = hit-call score of the fitted dose curve at least 0.9, where 1 is the maximum; inactive = score below 0.9.

Common to all, as to conditions: mRNA level, 48 h; actives raise or lower the signal
Read-out in assay [1]: Tumor necrosis factor receptor superfamily member 6 (Homo sapiens) (UniProt P25445)
Kind of assay: LTEA_HepaRG_FAS: Life Technologies and Expression Analysis (LTEA) Assay for Fas cell surface death receptor (FAS) using HepaRG (AID 2283447). The gist of the method: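 Differentiated HepaRG cells in serum-free induction medium were exposed 48 h to 8 half-log concentrations up to 100 uM in 0.5% DMSO, in duplicate. FAS mRNA was measured by qRT-PCR normalised to ACTB, GAPDH and POLR2A; bidirectional fit versus DMSO.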

Read-out in assay [2]: Fatty acid synthase (Homo sapiens) (UniProt P49327)
Kind of assay: LTEA_HepaRG_FASN: Life Technologies and Expression Analysis (LTEA) Assay for Fatty Acid Synthase (FASN) using HepaRG (AID 2283448).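 As to AC50: differentiated human HepaRG liver cells in serum-free induction medium.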 The procedure, abridged: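 Cells were plated, cultured 48 h, switched to serum-free induction medium, then dosed in duplicate (max 100 uM, half-log dilutions, 0.5% DMSO) for 48 h. RNA was then isolated and FASN quantified by qRT-PCR.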

Read-out in assay [3]: Cyclin D2 (CCND2), CCND2 (gene 894)
Kind of assay: LTEA_HepaRG_CCND2: Life Technologies and Expression Analysis (LTEA) Assay for Cyclin D2 (CCND2) using HepaRG (AID 2283449).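 Also: CCND2 transcript measured by TaqMan qRT-PCR and normalised to three housekeeping genes.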 The procedure, abridged: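 HepaRG, 48 h dosing, 8-pt half-log curve from 100 uM, 0.5% DMSO; duplicate wells. Readout: CCND2 transcript by microfluidic qRT-PCR, housekeeping-normalised; bidirectional fit vs DMSO baseline.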

Read-out in assay [4]: Cyclin Dependent Kinase Inhibitor 1A (CDKN1A), CDKN1A (gene 1026)
As to the kind of experiment: LTEA_HepaRG_CDKN1A: Life Technologies and Expression Analysis (LTEA) Assay for Cyclin Dependent Kinase Inhibitor 1A (CDKN1A) using HepaRG (AID 2283450). The procedure, abridged:
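Expression quantified by Fluidigm qRT-PCR with ACTB, GAPDH and POLR2A normalization, fitted bidirectionally against 0.5% DMSO. Cells: HepaRG, plated 48 h then treated 48 h in serum-free induction medium, top concentration 100 uM with half-log dilutions.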

Read-out in assay [5]: Cyclin D1 (CCND1), CCND1 (gene 595)
As to the kind of experiment: LTEA_HepaRG_CCND1: Life Technologies and Expression Analysis (LTEA) Assay for Cyclin D1 (CCND1) using HepaRG (AID 2283451).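 As to AC50: differentiated human HepaRG liver cells in serum-free induction medium; TaqMan qRT-PCR transcript level normalised to ACTB GAPDH and POLR2A housekeeping genes.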 The gist of the method: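 Expression of CCND1 was quantified by qRT-PCR on Fluidigm arrays using ACTB, GAPDH and POLR2A as reference genes. HepaRG cultures, plated 48 h beforehand, were dosed for 48 h at up to 100 uM (half-log, 8 points) in 0.5% DMSO.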

Read-out in assay [6]: catalase (CAT), CAT (gene 847)
As to the kind of experiment: LTEA_HepaRG_CAT: Life Technologies and Expression Analysis (LTEA) Assay for catalase (CAT) using HepaRG (AID 2283452). The gist of the method: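 HepaRG cells in serum-free induction medium, 0.5% DMSO vehicle, exposed 48 h in duplicate over 8 half-log concentrations from 100 uM. CAT mRNA measured by qRT-PCR, normalized to ACTB, GAPDH, POLR2A; bidirectional fit versus DMSO.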

Read-out in assay [7]: flavin-containing dimethylaniline monooxygenases 3 (FMO3), FMO3 (gene 2328)
Kind of assay: LTEA_HepaRG_FMO3: Life Technologies and Expression Analysis (LTEA) Assay for flavin-containing dimethylaniline monooxygenases 3 (FMO3) using HepaRG (AID 2283453).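 As to AC50: differentiated human HepaRG liver cells in serum-free induction medium.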 The gist of the method: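 FMO3 transcript quantified by TaqMan qRT-PCR against three housekeeping genes after 48 h chemical exposure of HepaRG cells. Eight-point half-log series, top 100 uM, 0.5% DMSO vehicle; phenobarbital 1mM induction control; up- or down-regulation fitted.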

Read-out in assay [8]: Cytochrome P450 (CYP1A1), CYP1A1 (gene 1543)
As to the kind of experiment: LTEA_HepaRG_CYP1A1: Life Technologies and Expression Analysis (LTEA) Assay for Cytochrome P450 (CYP1A1) using HepaRG (AID 2283454). The gist of the method: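 CYP1A1 transcript levels measured by Fluidigm qRT-PCR against three housekeeping genes, 48 h after chemical dosing of human HepaRG cells (highest concentration 100 uM, half-log steps, 0.5% DMSO vehicle). Gain or loss of signal fitted relative to DMSO.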

Read-out in assay [9]: CFLAR gene, CFLAR (gene 8837)
Kind of assay: LTEA_HepaRG_CFLAR: Life Technologies and Expression Analysis (LTEA) Assay for CFLAR gene using HepaRG (AID 2283455). The procedure, abridged:
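qRT-PCR read-out (Fluidigm/TaqMan) of CFLAR mRNA, normalized to three housekeeping genes, in differentiated human HepaRG cells after 48 h chemical exposure; 8-point half-log series from 100 uM in 0.5% DMSO; bidirectional curve fitting versus DMSO.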

Read-out in assay [10]: Forkhead box O1 (FOXO1), FOXO1 (gene 2308)
As to the kind of experiment: LTEA_HepaRG_FOXO1: Life Technologies and Expression Analysis (LTEA) Assay for Forkhead box O1 (FOXO1) using HepaRG (AID 2283456). The procedure, abridged: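 HepaRG, 48 h exposure, 8-pt half-log series from 100 uM in 0.5% DMSO, duplicates; Fluidigm qRT-PCR mRNA, housekeeping-normalised; bidirectional fit vs DMSO baseline.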

Read-out in assay [11]: growth arrest and DNA damage 45 (GADD45A), GADD45A (gene 1647)
Kind of assay: LTEA_HepaRG_GADD45A: Life Technologies and Expression Analysis (LTEA) Assay for growth arrest and DNA damage 45 (GADD45A) using HepaRG (AID 2283458). The gist of the method:
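Transcript induction or loss, quantified by TaqMan qRT-PCR against three housekeeping genes, is the read-out. HepaRG cells received chemicals for 48 h across eight half-log concentrations from 100 uM in 0.5% DMSO; gain and loss fitted relative to DMSO.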

Read-out in assay [12]: Forkhead box O3 (FOXO3), FOXO3 (gene 2309)
Kind of assay: LTEA_HepaRG_FOXO3: Life Technologies and Expression Analysis (LTEA) Assay for Forkhead box O3 (FOXO3) using HepaRG (AID 2283459). The gist of the method:
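qRT-PCR readout of FOXO3 transcript, normalized to three housekeeping genes (ACTB, GAPDH, POLR2A); gain or loss fitted against 0.5% DMSO vehicle. HepaRG cells, 48 h chemical exposure, 8-point half-log series, top 100 uM.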

Read-out in assay [13]: ABC Transporter (ABCB1), ABCB1 (gene 5243)
Kind of assay: LTEA_HepaRG_ABCB1: Life Technologies and Expression Analysis (LTEA) Assay for ABC Transporter (ABCB1) using HepaRG (AID 2283460). The procedure, abridged: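 HepaRG, 48 h exposure, 8-pt half-log series from 100 uM, 0.5% DMSO vehicle, duplicates. Readout: ABCB1 transcript by Fluidigm TaqMan qRT-PCR, housekeeping-normalized; bidirectional curve fit vs DMSO baseline.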

Read-out in assay [14]: growth arrest and DNA damage 45 (GADD45B), GADD45B (gene 4616)
As to the kind of experiment: LTEA_HepaRG_GADD45B: Life Technologies and Expression Analysis (LTEA) Assay for growth arrest and DNA damage 45 (GADD45B) using HepaRG (AID 2283461). The gist of the method:
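Transcript level quantified by Fluidigm TaqMan qRT-PCR with three housekeeping genes for normalization, analyzed for up- or down-regulation against 0.5% DMSO. HepaRG cultures dosed 48 h at eight half-log concentrations up to 100 uM, duplicates.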

Read-out in assay [15]: ABC Transporter (ABCC3), ABCC3 (gene 8714)
As to the kind of experiment: LTEA_HepaRG_ABCC3: Life Technologies and Expression Analysis (LTEA) Assay for ABC Transporter (ABCC3) using HepaRG (AID 2283462). The procedure, abridged:
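Transcript level by TaqMan qRT-PCR, normalised to three housekeeping genes, fitted in both directions relative to vehicle. Chemicals tested in duplicate at eight half-log concentrations up to 100 uM for 48 h on HepaRG cells (0.5% DMSO).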

Read-out in assay [16]: ABC Transporter (ABCB11), ABCB11 (gene 8647)
Kind of assay: LTEA_HepaRG_ABCB11: Life Technologies and Expression Analysis (LTEA) Assay for ABC Transporter (ABCB11) using HepaRG (AID 2283463). The gist of the method:
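HepaRG, 48 h exposure, 8-pt half-log CRC top 100 uM, 0.5% DMSO vehicle, duplicates. Readout: TaqMan qRT-PCR of ABCB11 mRNA, housekeeping-normalized (ACTB/GAPDH/POLR2A). Bidirectional fit vs DMSO baseline.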

Read-out in assay [17]: Broad substrate specificity ATP-binding cassette transporter ABCG2 (Homo sapiens) (UniProt Q9UNQ0)
Kind of assay: LTEA_HepaRG_ABCG2: Life Technologies and Expression Analysis (LTEA) Assay for ABC Transporter (ABCG2) using HepaRG (AID 2283465). The procedure, abridged: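 HepaRG, 48 h exposure, 8-pt half-log series from 100 uM, 0.5% DMSO vehicle, duplicates. Readout: ABCG2 transcript by qRT-PCR (Fluidigm array), housekeeping-normalized; bidirectional curve fit relative to DMSO baseline.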

Read-out in assay [18]: ABC Transporter (ABCC2), ABCC2 (gene 1244)
As to the kind of experiment: LTEA_HepaRG_ABCC2: Life Technologies and Expression Analysis (LTEA) Assay for ABC Transporter (ABCC2) using HepaRG (AID 2283464). The gist of the method:
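Endpoint is ABCC2 transcript level from qRT-PCR, normalized to three housekeeping genes and fitted bidirectionally relative to DMSO. Human HepaRG cells received test chemical for 48 h at up to 100 uM (8 points, half-log steps, 0.5% DMSO), duplicate wells.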

Chain of Broad substrate specificity ATP-binding cassette transporter ABCG2 (Homo sapiens) (Q9UNQ0 whole entry, looked up): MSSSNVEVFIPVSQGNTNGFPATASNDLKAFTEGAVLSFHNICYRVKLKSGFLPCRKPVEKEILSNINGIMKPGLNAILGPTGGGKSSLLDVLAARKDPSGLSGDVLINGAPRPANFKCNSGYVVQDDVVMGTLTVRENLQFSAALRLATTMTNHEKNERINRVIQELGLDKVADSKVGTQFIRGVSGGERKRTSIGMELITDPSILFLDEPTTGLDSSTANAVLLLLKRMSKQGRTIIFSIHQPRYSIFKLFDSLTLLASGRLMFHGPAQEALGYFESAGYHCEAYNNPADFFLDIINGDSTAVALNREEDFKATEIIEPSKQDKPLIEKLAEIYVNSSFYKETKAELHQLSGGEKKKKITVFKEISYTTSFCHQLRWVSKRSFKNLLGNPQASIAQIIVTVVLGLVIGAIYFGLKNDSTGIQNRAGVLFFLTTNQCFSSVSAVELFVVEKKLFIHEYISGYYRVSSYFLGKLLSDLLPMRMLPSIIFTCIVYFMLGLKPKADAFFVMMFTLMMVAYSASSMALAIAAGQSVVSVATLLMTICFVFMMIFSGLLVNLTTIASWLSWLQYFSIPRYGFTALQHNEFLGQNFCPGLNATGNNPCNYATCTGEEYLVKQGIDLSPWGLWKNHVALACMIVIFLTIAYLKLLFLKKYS
Chain of Fatty acid synthase (Homo sapiens) (P49327 whole entry, looked up): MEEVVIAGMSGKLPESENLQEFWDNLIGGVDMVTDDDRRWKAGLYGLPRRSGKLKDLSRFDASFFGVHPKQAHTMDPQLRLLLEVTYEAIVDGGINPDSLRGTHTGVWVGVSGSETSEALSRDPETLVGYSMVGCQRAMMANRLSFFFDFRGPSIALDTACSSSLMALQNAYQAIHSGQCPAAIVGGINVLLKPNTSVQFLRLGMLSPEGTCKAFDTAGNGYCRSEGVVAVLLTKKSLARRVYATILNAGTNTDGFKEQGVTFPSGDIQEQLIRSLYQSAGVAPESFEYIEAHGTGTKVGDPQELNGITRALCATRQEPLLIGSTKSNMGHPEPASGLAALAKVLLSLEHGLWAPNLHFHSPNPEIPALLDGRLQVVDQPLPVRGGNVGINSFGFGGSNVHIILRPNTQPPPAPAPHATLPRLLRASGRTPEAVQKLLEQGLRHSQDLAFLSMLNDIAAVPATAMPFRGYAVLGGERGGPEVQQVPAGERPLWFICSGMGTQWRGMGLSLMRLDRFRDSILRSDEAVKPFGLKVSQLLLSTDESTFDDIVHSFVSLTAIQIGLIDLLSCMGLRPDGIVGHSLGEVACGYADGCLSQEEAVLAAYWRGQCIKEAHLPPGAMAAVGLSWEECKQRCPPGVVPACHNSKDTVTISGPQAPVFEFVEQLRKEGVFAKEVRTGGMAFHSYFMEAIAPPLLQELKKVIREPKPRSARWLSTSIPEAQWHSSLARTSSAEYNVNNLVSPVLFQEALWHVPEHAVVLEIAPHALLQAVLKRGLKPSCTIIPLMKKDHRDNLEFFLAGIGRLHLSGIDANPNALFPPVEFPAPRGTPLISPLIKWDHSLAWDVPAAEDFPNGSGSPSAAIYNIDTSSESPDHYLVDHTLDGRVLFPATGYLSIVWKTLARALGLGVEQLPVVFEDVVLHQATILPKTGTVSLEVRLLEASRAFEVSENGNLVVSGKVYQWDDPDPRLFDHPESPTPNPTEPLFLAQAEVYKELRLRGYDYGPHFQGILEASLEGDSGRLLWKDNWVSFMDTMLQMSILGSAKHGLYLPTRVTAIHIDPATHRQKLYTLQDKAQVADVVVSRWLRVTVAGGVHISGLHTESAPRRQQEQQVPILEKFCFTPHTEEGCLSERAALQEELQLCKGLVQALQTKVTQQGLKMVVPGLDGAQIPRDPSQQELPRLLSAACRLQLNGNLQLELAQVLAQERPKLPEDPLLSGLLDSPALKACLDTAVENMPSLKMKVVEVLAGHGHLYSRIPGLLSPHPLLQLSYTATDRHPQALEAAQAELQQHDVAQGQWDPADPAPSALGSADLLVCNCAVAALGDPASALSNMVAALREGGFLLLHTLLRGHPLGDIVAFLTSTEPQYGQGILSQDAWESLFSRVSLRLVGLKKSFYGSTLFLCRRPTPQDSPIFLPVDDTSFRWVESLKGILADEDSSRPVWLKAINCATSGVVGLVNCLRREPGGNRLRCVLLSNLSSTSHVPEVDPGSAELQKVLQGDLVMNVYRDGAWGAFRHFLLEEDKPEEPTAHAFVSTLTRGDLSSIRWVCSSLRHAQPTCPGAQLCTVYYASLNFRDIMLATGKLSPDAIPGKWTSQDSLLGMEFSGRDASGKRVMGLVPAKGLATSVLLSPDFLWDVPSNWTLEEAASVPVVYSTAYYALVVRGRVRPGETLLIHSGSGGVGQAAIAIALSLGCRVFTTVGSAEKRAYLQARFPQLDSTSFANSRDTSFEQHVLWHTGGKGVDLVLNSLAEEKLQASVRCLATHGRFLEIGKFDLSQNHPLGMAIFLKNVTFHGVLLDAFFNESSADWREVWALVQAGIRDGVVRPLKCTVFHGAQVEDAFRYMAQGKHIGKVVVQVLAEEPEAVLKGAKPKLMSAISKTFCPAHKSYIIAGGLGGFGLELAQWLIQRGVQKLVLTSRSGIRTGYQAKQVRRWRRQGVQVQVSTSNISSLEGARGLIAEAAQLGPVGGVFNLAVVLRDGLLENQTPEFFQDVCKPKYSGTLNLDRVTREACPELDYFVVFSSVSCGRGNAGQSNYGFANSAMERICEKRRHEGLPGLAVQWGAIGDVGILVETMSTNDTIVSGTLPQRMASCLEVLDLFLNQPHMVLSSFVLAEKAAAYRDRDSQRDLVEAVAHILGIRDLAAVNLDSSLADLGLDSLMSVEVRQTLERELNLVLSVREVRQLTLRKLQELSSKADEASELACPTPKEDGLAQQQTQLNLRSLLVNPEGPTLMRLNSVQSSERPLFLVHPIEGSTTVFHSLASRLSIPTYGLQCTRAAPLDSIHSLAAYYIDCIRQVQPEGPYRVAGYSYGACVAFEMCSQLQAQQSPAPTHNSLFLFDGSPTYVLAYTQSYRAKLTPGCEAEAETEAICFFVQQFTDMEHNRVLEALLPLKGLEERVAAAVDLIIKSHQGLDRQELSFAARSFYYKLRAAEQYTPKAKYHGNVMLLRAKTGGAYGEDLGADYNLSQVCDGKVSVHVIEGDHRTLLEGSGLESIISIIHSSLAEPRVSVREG

As usually defined, the AC50 is the midpoint of the concentration-response curve, whichever way the signal moves. In the case of `O=C1OC(=O)C2C3C=CC(C3)C12` (stereo not drawn), the result in assay [1], in assay [2], in [3], in assay [4], in assay [5] and in assay [6] was inactive. For the same compound, the outcome in assay [7], in assay [9], in assay [10], in assay [11], in assay [12] and in [13] was inactive. Also, the compound was classed as inactive in [14], in [15], in assay [16] and in assay [17]. Further, the concentration at half-maximal activity (AC50) in [8] was 84.5 µM (active).

For the compound `O=C1CCCCCN1`, the result in assay [1], in assay [2], in [3], in assay [4], in assay [5] and in [6] was inactive. Further, the result in assay [7], in assay [8], in [9], in [10], in assay [11] and in assay [12] was inactive. Also, the outcome in assay [13], in assay [14], in assay [15], in assay [16] and in assay [17] was inactive.

As for `COCCOc1cc2cc(C(=O)NC3CCN(C(C)C)CC3)n(CC(=O)Nc3ccc(Cl)cn3)c2cn1`, the compound was called inactive in assay [1], in [3], in [4], in assay [10], in assay [11] and in [14]. In addition, in assay [17], the compound was classed as inactive. Moreover, the AC50 in assay [2] was 32.5 µM (active); in [5] it was 45 µM (active); in assay [6] it was 45 µM (active); in [7] it was 53.3 µM (active); in [8], 2.09 µM (active); in [12], 11.6 µM (active). For the same compound, the AC50 is 20.6 µM (active) in [13], 45 µM (active) in [15], 59.5 µM (active) in assay [16] and 37.2 µM (active) in assay [18].

Consider `CC(C)=CCC/C(C)=C/CO`, for which the result in [1], in [2], in [3], in assay [4], in assay [5] and in [6] was inactive. Also, the compound was classed as inactive in assay [7], in assay [10], in assay [11], in assay [12], in assay [13] and in assay [14]. The result in assay [15], in assay [16] and in assay [17] was inactive.

As to `CCOCCO`, the compound was called inactive in assay [2], in [4], in assay [5], in assay [6], in [7] and in [8]. Further, the call in assay [9], in assay [10], in [11], in assay [12], in assay [13] and in assay [14] was inactive. Moreover, the compound was classed as inactive in assay [15], in assay [16], in assay [18] and in [17].

With `O=c1n(CC2CO2)c(=O)n(CC2CO2)c(=O)n1CC1CO1` (stereo not drawn), the result in assay [2], in assay [3], in [5], in assay [6], in assay [7] and in assay [8] was inactive. Also, the outcome in [9], in assay [10], in assay [11], in assay [12], in [13] and in assay [15] was inactive. In addition, the outcome in assay [17] was inactive. The values for the concentration at half-maximal activity (AC50) in [4], in [14] and in assay [16] were 58.7 µM (active), 79.1 µM (active) and 88 µM (active), respectively.
